Activity calls are given as the source filed them. The call rests on the fitted dose curve.
Target: Catechol O-methyltransferase (Homo sapiens) (UniProt P21964)
Assay: Confirmatory Screen for Target Class Profiling of Small Molecule Inhibitors of Methyltransferases (AID 1745852); on activity change, negative = inhibition: on the % scale 0 is the no-effect control and ±100 the full control effect
Details: MTase-Glo luminescence, SAH detection, recombinant enzyme; measured here: COMT max response; stronger effect = lower value
Potency means the concentration at half of the fitted maximal effect.

Chain of Catechol O-methyltransferase (Homo sapiens) (P21964 whole entry, looked up): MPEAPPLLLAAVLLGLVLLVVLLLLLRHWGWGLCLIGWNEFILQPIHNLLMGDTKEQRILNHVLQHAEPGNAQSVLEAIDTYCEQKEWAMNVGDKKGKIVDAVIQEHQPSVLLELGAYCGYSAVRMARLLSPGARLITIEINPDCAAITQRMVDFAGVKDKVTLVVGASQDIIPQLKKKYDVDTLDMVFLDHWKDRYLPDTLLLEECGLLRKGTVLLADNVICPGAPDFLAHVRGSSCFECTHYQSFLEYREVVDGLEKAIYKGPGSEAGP

Row | Structure (SMILES) | activity
1 | COc1cc(/C=C/C(=O)O[C@H]2[C@@H]3C=CO[C@@H](O[C@@H]4O[C@H](CO)[C@@H](O)[C@H](O)[C@H]4O)[C@@H]3[C@@]3(CO)O[C@@H]23)ccc1O | -66.9%
2 | CC(C)(O)C1CC=C(C(=O)OC[C@H]2O[C@@H](Oc3cc(C(=O)O)cc(O)c3O)[C@H](O)[C@@H](O)[C@@H]2O)CC1 (stereo partly specified) | -82.4%
3 | C=C(C(=O)O)[C@H]1C[C@]2(C)C(=O)CC[C@]23O[C@H]1C[C@@H]3C | -84.1%
4 | COc1c(O)cc2c(c1O)C(=O)O[C@H](C)[C@H]2O | -42.1%
5 | C=C[C@H]1[C@H](O[C@@H]2O[C@H](CO)[C@@H](O)[C@H](OC(=O)/C=C/c3ccc(O)c(OC)c3)[C@H]2O)OC=C2C(=O)OCC[C@]21O | -63.6%
6 | COc1cc(/C=C/C(=O)OCC2OC(OC3(CO)OC(CO)C(O)C3O)C(O)C(O)C2O)ccc1O (stereo unspecified) | -68.2%
7 | CC1(C)CC[C@]2(C(=O)O[C@@H]3O[C@H](CO)[C@@H](O)[C@H](O)[C@H]3O)CC[C@]3(C)C(=CCC4[C@@]5(C)C[C@@H](O)[C@H](O)[C@@](C)(CO)C5[C@H](O)C[C@]43C)C2[C@@H]1O (stereo partly specified) | -79.3%
8 | OC[C@H]1O[C@@H](OCCc2ccccc2)[C@H](O[C@@H]2OC[C@@H](O)[C@H](O)[C@H]2O)[C@@H](O)[C@@H]1O | -76.4%
9 | CC1=CCC(O)C2(C)CCC3C(C)C(=O)OC3C12 (stereo unspecified) | -77%
10 | O=c1[nH]ccc2nc(-c3ccc(CN4CCC(c5nc(-c6ccccn6)n[nH]5)CC4)cc3)c(-c3ccccc3)cc12 | -10.1%
11 | O=C(NCC(=O)N1CCCC1)Nc1ccc2ccccc2c1 | 1.31%
12 | O=C(/C=C/c1ccc(O)cc1)OC[C@@]1(O)C=C[C@@H]2C(C(=O)O)=CO[C@@H](O[C@@H]3O[C@H](CO)[C@@H](O)[C@H](O)[C@H]3O)[C@@H]21 | -58.3%
13 | C=C1C(=O)O[C@@H]2CC(C)=C([C@@H](C)CCCOC(C)=O)[C@@H](O)[C@H]12 | -78.5%
14 | CC(C)c1cc2c(c(O)c1O)[C@@]13CCCC(C)(C)C1[C@@H](O)[C@@H]2OC3=O (stereo partly specified) | -82.4%
15 | CC1CC(=O)C2=C(O1)OC1(C)CCC3C(C)(C)C4OC4C(=O)C3(C)C1C2 (stereo unspecified) | -27.1%
16 | CC(=O)NC(Cc1c[nH]c2ccccc(=O)c12)C(=O)O (stereo unspecified) | -73.7%
17 | O=C(O)Cn1nnc(-c2ccc(CN(CCCCOc3ccc(CN4CCCC4)cc3)CCc3ccccc3)cc2)n1 | -3.03%

Row | Structure (SMILES) | activity
18 | O=C(O)CC1CCC(c2ccc(-c3ccc(Nc4ccc(C(F)(F)F)nc4)cn3)cc2)CC1 (stereo unspecified) | -2.38%
19 | C[C@]1(C2CCCC2)Cc2cc(OCC(=O)O)c(Cl)c(Cl)c2C1=O | -5.66%
20 | CC1=CC(=O)C(=C(C)C)CC2C(C)(O)CCC12O (stereo unspecified) | -81.2%
21 | C=CC(C)(O)CC/C=C(\C)COC1O[C@H](CO)[C@@H](O)[C@H](O)[C@H]1O (stereo partly specified) | -76.9%
22 | O=C(COCC(=O)N1CCN(C(c2ccccc2)c2ccccc2)CC1)Nc1ccc(Cl)cc1C(=O)O | -5.29%
23 | C=C[C@H]1[C@H](O[C@@H]2O[C@H](CO)[C@@H](O)[C@H](O)[C@H]2O)OC=C(C(=O)OC)[C@H]1CCO | -72.1%
24 | CC(=O)c1c(C)cccc1O[C@@H]1O[C@H](CO)[C@@H](O)[C@H](O)[C@H]1O | -68.9%
25 | COC(=O)[C@H](Cc1cccc(C(=N)N)c1)[C@@H](C)NC(=O)c1ccc(-c2cc[n+]([O-])cc2)cc1 | -6.84%
26 | CC(=O)OC1CC(=O)C2(C)C3CC4=C(OC(C)CC4=O)OC3(C)CCC2C1(C)C (stereo unspecified) | -40.9%
27 | Nc1ncnc2c1ncn2[C@H]1O[C@@H](C(=O)N2CCN(CC(=O)Nc3cccc4c3CNC4=O)CC2)[C@H](O)[C@@H]1O | -12.8%
28 | C=C(C(=O)O)[C@@H]1CC[C@H](C)[C@@H]2CC(=O)C(C)=C2C1 | -63.8%
29 | O=C(/C=C/c1ccccc1)OC[C@H]1O[C@@H](OC(=O)c2cc(O)c(O)c(O)c2)[C@H](O)[C@@H](O)[C@@H]1O | -76.6%
30 | CC1(C)C2CCC1(C)C(OC(=O)C(O)(CC(=O)O)CC(=O)O)C2 (stereo unspecified) | -73.1%
31 | CC(C)=C1CC2C(CCC2(C)O)C(C)(O)CC1=O (stereo unspecified) | -78.9%
32 | O=C(O)c1cccc(CN2C(=O)/C(=C(\c3ccccc3)c3ccc(Cl)cc3)c3ccccc32)c1 | -6.02%
33 | COc1cc(C2Oc3c(OC)cc(/C=C/C(=O)OC4CC(O)(C(=O)O)CC(O)C4O)cc3C2CO)ccc1O (stereo unspecified) | -71.9%

Target: Guanidinoacetate N-methyltransferase (Homo sapiens) (UniProt Q14353)
Assay: as above
Details: MTase-Glo luminescence, SAH detection, recombinant enzyme; activity change, negative = inhibition: at 57.3 µM (top of the series) unless noted

Row | Structure (SMILES) | activity change, negative = inhibition | Potency
34 | COc1cc(/C=C/C(=O)O[C@H]2[C@@H]3C=CO[C@@H](O[C@@H]4O[C@H](CO)[C@@H](O)[C@H](O)[C@H]4O)[C@@H]3[C@@]3(CO)O[C@@H]23)ccc1O | 0% [at 29.8 µM] | 
35 | CC(C)(O)C1CC=C(C(=O)OC[C@H]2O[C@@H](Oc3cc(C(=O)O)cc(O)c3O)[C@H](O)[C@@H](O)[C@@H]2O)CC1 (stereo partly specified) | -6.92% [at 29.8 µM] | 
36 | C=C(C(=O)O)[C@H]1C[C@]2(C)C(=O)CC[C@]23O[C@H]1C[C@@H]3C | -1.21% | 
37 | COc1c(O)cc2c(c1O)C(=O)O[C@H](C)[C@H]2O | 0.552% | 
38 | C=C[C@H]1[C@H](O[C@@H]2O[C@H](CO)[C@@H](O)[C@H](OC(=O)/C=C/c3ccc(O)c(OC)c3)[C@H]2O)OC=C2C(=O)OCC[C@]21O | -8.69% [at 29.8 µM] | 
39 | COc1cc(/C=C/C(=O)OCC2OC(OC3(CO)OC(CO)C(O)C3O)C(O)C(O)C2O)ccc1O (stereo unspecified) | -1.33% [at 29.8 µM] | 
40 | CC1(C)CC[C@]2(C(=O)O[C@@H]3O[C@H](CO)[C@@H](O)[C@H](O)[C@H]3O)CC[C@]3(C)C(=CCC4[C@@]5(C)C[C@@H](O)[C@H](O)[C@@](C)(CO)C5[C@H](O)C[C@]43C)C2[C@@H]1O (stereo partly specified) | 0% [at 19.1 µM] | 
41 | OC[C@H]1O[C@@H](OCCc2ccccc2)[C@H](O[C@@H]2OC[C@@H](O)[C@H](O)[C@H]2O)[C@@H](O)[C@@H]1O | 0% [at 29.8 µM] | 
42 | CC1=CCC(O)C2(C)CCC3C(C)C(=O)OC3C12 (stereo unspecified) | 0% | 
43 | O=c1[nH]ccc2nc(-c3ccc(CN4CCC(c5nc(-c6ccccn6)n[nH]5)CC4)cc3)c(-c3ccccc3)cc12 | -7.59% | 
44 | O=C(NCC(=O)N1CCCC1)Nc1ccc2ccccc2c1 | -10.4% | 
45 | O=C(/C=C/c1ccc(O)cc1)OC[C@@]1(O)C=C[C@@H]2C(C(=O)O)=CO[C@@H](O[C@@H]3O[C@H](CO)[C@@H](O)[C@H](O)[C@H]3O)[C@@H]21 | 0.0203% [at 29.8 µM] | 
46 | C=C1C(=O)O[C@@H]2CC(C)=C([C@@H](C)CCCOC(C)=O)[C@@H](O)[C@H]12 | 1.58% | 
47 | CC(C)c1cc2c(c(O)c1O)[C@@]13CCCC(C)(C)C1[C@@H](O)[C@@H]2OC3=O (stereo partly specified) | -4.37% | 
48 | CC1CC(=O)C2=C(O1)OC1(C)CCC3C(C)(C)C4OC4C(=O)C3(C)C1C2 (stereo unspecified) | 0% | 
49 | CC(=O)NC(Cc1c[nH]c2ccccc(=O)c12)C(=O)O (stereo unspecified) | 0% | 
50 | O=C(O)Cn1nnc(-c2ccc(CN(CCCCOc3ccc(CN4CCCC4)cc3)CCc3ccccc3)cc2)n1 | 0% | 

Row | Structure (SMILES) | activity change, negative = inhibition | Potency
51 | O=C(O)CC1CCC(c2ccc(-c3ccc(Nc4ccc(C(F)(F)F)nc4)cn3)cc2)CC1 (stereo unspecified) | 0.046% | 
52 | C[C@]1(C2CCCC2)Cc2cc(OCC(=O)O)c(Cl)c(Cl)c2C1=O | -6.29% | 
53 | CC1=CC(=O)C(=C(C)C)CC2C(C)(O)CCC12O (stereo unspecified) | 0.373% | 
54 | C=CC(C)(O)CC/C=C(\C)COC1O[C@H](CO)[C@@H](O)[C@H](O)[C@H]1O (stereo partly specified) | -6.43% | 
55 | O=C(COCC(=O)N1CCN(C(c2ccccc2)c2ccccc2)CC1)Nc1ccc(Cl)cc1C(=O)O | -4.07% | 
56 | C=C[C@H]1[C@H](O[C@@H]2O[C@H](CO)[C@@H](O)[C@H](O)[C@H]2O)OC=C(C(=O)OC)[C@H]1CCO | -3.63% | 
57 | CC(=O)c1c(C)cccc1O[C@@H]1O[C@H](CO)[C@@H](O)[C@H](O)[C@H]1O | -2.96% | 
58 | COC(=O)[C@H](Cc1cccc(C(=N)N)c1)[C@@H](C)NC(=O)c1ccc(-c2cc[n+]([O-])cc2)cc1 | 0% | 
59 | CC(=O)OC1CC(=O)C2(C)C3CC4=C(OC(C)CC4=O)OC3(C)CCC2C1(C)C (stereo unspecified) | 0.0637% [at 29.8 µM] | 
60 | Nc1ncnc2c1ncn2[C@H]1O[C@@H](C(=O)N2CCN(CC(=O)Nc3cccc4c3CNC4=O)CC2)[C@H](O)[C@@H]1O |  | 21.5 µM (active)
61 | C=C(C(=O)O)[C@@H]1CC[C@H](C)[C@@H]2CC(=O)C(C)=C2C1 | 1.33% | 
62 | O=C(/C=C/c1ccccc1)OC[C@H]1O[C@@H](OC(=O)c2cc(O)c(O)c(O)c2)[C@H](O)[C@@H](O)[C@@H]1O | -1.37% [at 29.8 µM] | 
63 | CC1(C)C2CCC1(C)C(OC(=O)C(O)(CC(=O)O)CC(=O)O)C2 (stereo unspecified) | 0% | 
64 | CC(C)=C1CC2C(CCC2(C)O)C(C)(O)CC1=O (stereo unspecified) | 0% | 
65 | O=C(O)c1cccc(CN2C(=O)/C(=C(\c3ccccc3)c3ccc(Cl)cc3)c3ccccc32)c1 | -1.74% | 
66 | COc1cc(C2Oc3c(OC)cc(/C=C/C(=O)OC4CC(O)(C(=O)O)CC(O)C4O)cc3C2CO)ccc1O (stereo unspecified) | -2.32% [at 29.8 µM] | 

From PubChem BioAssay (NCATS)
